This assay deals with Eukaryotic translation initiation factor 4H (Homo sapiens) (UniProt Q15056). Nature of the assay: eIF4H binding inhibition – biochemical, uHTS, fluorescence polarization, translation initiation inhibitor project, primary screen (AID 2012).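 Note: calls also rest on retests at 20 µM and on dose response follow-up.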 Particulars: eIF4H fluorescence polarization binding assay, stronger effect = higher value.

Usually inhibition stands for the change of the read-out against control, counted positive when it falls.

Among all 290,000 compounds or so, about 2,700 (0.93%) were called active. The rule behind the calls is not given here. The entries come from a sample that favours actives as a whole.

For the compound `COc1cccc(N2C(=O)NC(=O)/C(=C\c3ccc([N+](=O)[O-])s3)C2=O)c1`, the inhibition runs as follows: (at 35 µM) 73.8% (active); (confirmation average, at 20 µM) 101%.
With `Cc1nc2ccccc2c(=O)n1-c1ccc(Cl)cc1Cl`, for the setting “at 35 µM”, the inhibition was 1.9% (inactive).
Consider `CN(C)S(=O)(=O)c1cc(C(=O)N2CCC(C(=O)O)(c3ccccc3)CC2)ccc1Cl`, for which, under “at 35 µM”, the inhibition is -1.5% (inactive).
Turning to `CN(C)c1ccc(/C=C2\CC3C4CC=C5CC(O)CCC5(C)C4CCC3(C)C2=O)cc1` (centres undefined), the inhibition is 3.9% (active) (at 35 µM) and 87.3% (confirmation average, at 20 µM).
Regarding `CN1CCC(OC(=O)c2cccc(F)c2)CC1`, the inhibition (at 35 µM) was -5.1% (inactive).
Turning to `COc1ccc(CN2C(=O)NC(=O)/C(=C\c3ccc(OC)c(OC)c3OC)C2=O)cc1`, the inhibition reads like this: (at 35 µM) 9% (active); (confirmation average, at 20 µM) 60.4%.
Regarding `Oc1cc2c(cc1CN1CCN(c3ccccc3)CC1)OCO2`, the inhibition (at 35 µM) is -8.2% (inactive).
In the case of `CC(=NCC1CCCO1)c1c(O)n(-c2ccccc2)c(=O)[nH]c1=O` (centres undefined), under “at 35 µM”, the inhibition is -5.3% (inactive).
The same measure, in the same setting: the value for `Cc1ccc(C2CN(C)CC2C(=O)c2ccc(F)cc2)cc1` (centres undefined) was -1.4% (inactive); that for `Cc1ccc(S(=O)(=O)N(C)c2ccc(C(=O)NCC3(N(C)C)CCCCC3)cc2)cc1` was 0.5% (inactive).
On the same count and under the same terms, the value for `COc1cccc(OC)c1C(=O)NC(=S)N1C[C@H]2C[C@H](C1)c1cccc(=O)n1C2` was -6.5% (inactive); that for `CC/C(=N\NC(=O)c1ccccc1O)c1c(O)n(Cc2ccccc2)c(=O)[nH]c1=O` was 43.2% (inactive); that for `O=C(O)COc1ccccc1/C=C1\C(=O)NC(=O)N(CCC2=CCCCC2)C1=O` was 94% (active).
With `CC1(C)Cc2c(C#N)c(N3CCNCC3)nc(-c3ccco3)c2CS1`, the inhibition by setting is: (at 35 µM) 84.6% (active); (confirmation average, at 20 µM) 77.5%.
As to `CCCCn1c(O)c(C(CC)=NCc2ccco2)c(=O)[nH]c1=O`, the inhibition (at 35 µM) was 9.5% (inactive).
For `CN(C)C(=O)Oc1ccc2c(c1)O/C(=C\c1ccccc1)C2=O`, the inhibition (at 35 µM) is -7% (inactive).
As for `O=C(Cc1ccc(Cl)cc1)NCCN1CCN(C(=O)Cc2ccc(Cl)cc2)CC1`, the inhibition (at 35 µM) is -0.4% (inactive).
For `CN(c1ccccc1)c1ccc([N+](=O)[O-])c2nonc12`, where the note is “at 35 µM”, the inhibition was 9.8% (inactive).
Still for that read-out and setting: next, `O=c1[nH]c(=O)n(CCc2ccccc2)c(O)c1/C=N/N1CCOCC1`: 3.3% (inactive); `CCCCn1c(=O)c(C(=O)Nc2ccccc2Cl)c(O)c2ccccc21`: -6% (inactive).
Still for that read-out and setting: next, `CCN1CCN(Cc2cc(OC)c3c(c2)OCO3)CC1`: 10.2% (inactive); `COc1ccc2[nH]c3c(c2c1)CCN[C@H]3C`: -4.1% (inactive).
Same read-out and setting: next, `CCCCC(=O)N/N=C/c1c(O)n(-c2ccccc2)c(=O)[nH]c1=O`: 12.9% (inactive); `C=CCN1C(=O)NC(=O)/C(=C/c2ccc(OCC(=O)Nc3ccc(C)cc3)cc2)C1=O`: -6.2% (inactive).
Take `COc1ccc(CNCCc2ccc3c(c2)OCO3)c(OC)c1OC`: the inhibition (at 35 µM) was 18.8% (inactive).
`CC1CCC(N(C)C2CCN(C)CC2)CC1` (centres undefined): for the setting “at 35 µM”, the inhibition is -3.9% (inactive).
Same read-out and setting: next, `O=c1[nH]c(=O)n(CCc2ccc(F)cc2)c(O)c1/C=N/N1CCCCC1`: -3.1% (inactive); `CC(=O)c1c(O)n(C2CCCCCC2)c(=O)[nH]c1=O`: 82% (active); `CCN(CC)C(=O)c1ccc(NC(=O)c2sccc2-c2ccccc2)cc1`: -5.8% (inactive).
Still for that read-out and setting: next, `CCC(=NCCc1ccccc1)c1c(O)n(C2CCCCC2)c(=O)[nH]c1=O`: -8% (inactive); `CCCCC(=O)N/N=C/c1c(O)n(CCC2=CCCCC2)c(=O)[nH]c1=O`: 26.1% (inactive).
With `COc1cccc(C(=O)N2C[C@H]3C[C@@H](C2)c2cccc(=O)n2C3)c1`, the inhibition (at 35 µM) was 18.7% (inactive).
Take `COc1ccc(N2C(=O)/C(=C/c3ccco3)C(=O)NC2=S)cc1`: the inhibition is, setting by setting: (at 35 µM) 74.6% (active); (confirmation average, at 20 µM) 76.5%.
Consider `CCC(=NCc1ccco1)c1c(O)n(Cc2ccccc2)c(=O)[nH]c1=O`, for which the inhibition was 67.3% (active) (at 35 µM) and 73.8% (confirmation average, at 20 µM).
As for `O=C1NC(=O)N(CCc2ccc(F)cc2)C(=O)/C1=C/C=C/c1ccccc1`, the inhibition (at 35 µM) is 4.2% (inactive).
On the same count and under the same terms, next, `c1ccc(CCNC2CCCCCC2)cc1`: 11% (inactive).
Still for that read-out and setting: next, `Cc1cccc(N2C(=O)NC(=O)/C(=C\c3cnn(-c4ccccc4)c3)C2=O)c1`: -2.6% (inactive); `CCN1C(=O)C(=Cc2c(C)n(CC(=O)NCC3CCCO3)c3ccccc23)C(=O)N(CC)C1=S` (centres undefined): 48.5% (inactive).
Still for that read-out and setting: next, `Cc1cccc(NC(=O)N2CC3CC(C2)c2cccc(=O)n2C3)c1` (centres undefined): -1.5% (inactive).
Consider `O=c1c2ccccc2nc(/C=C/c2ccc(F)cc2)n1-c1ccccc1O`, for which the inhibition (at 35 µM) was 18.9% (inactive).
As to `O=C(N/N=C/c1c(O)n(Cc2ccccc2)c(=O)[nH]c1=O)c1ccccc1`, the inhibition (at 35 µM) is 74.3% (active) and the inhibition (confirmation average, at 20 µM) was 67.6%.
On the same counts, the results for `O=C1NC(=O)N(c2ccccc2)C(=O)/C1=C/c1ccc([N+](=O)[O-])s1` are 70.5% (inactive) and 22.6%.
As for `COc1ccc(CNCCc2c[nH]c3ccccc23)cc1OC`, the inhibition (at 35 µM) was -0.9% (inactive).
On the same count and under the same terms, the value for `O=C1NC(=O)N(Cc2ccco2)C(=O)/C1=C\c1cccn1CCOc1ccccc1` was 49.4% (inactive); that for `COc1ccc(N=Cc2c(O)n(C)c(=O)[nH]c2=O)cc1` was 35.4% (inactive).
`O=c1[nH]c(=O)n(Cc2ccccc2)c(O)c1/C=N/Nc1c(F)c(F)c(F)c(F)c1F`: the inhibition (at 35 µM) was 92.3% (active).
`O=[N+]([O-])c1cnc2ccc3ccccc3c2c1`: where the note is “at 35 µM”, the inhibition is 1.5% (inactive).
As to `O=C(N/N=C/c1c(O)n(C2CC2)c(=S)[nH]c1=O)c1ccccc1`, the inhibition (at 35 µM) is 10.1% (inactive).
On to `Cc1cc(/C=C2/C(=O)NC(=O)N(Cc3ccco3)C2=O)c(C)n1-c1ccc(C(=O)O)cc1`, for which the inhibition (at 35 µM) is 84% (inactive) and the inhibition (confirmation average, at 20 µM) turned out to be 42.8%.
Take `CC(=O)Nc1ccc(C(=O)C(Cc2ccccc2)N(C)C)cc1` (centres undefined): the inhibition (at 35 µM) is -9.3% (inactive).

The record behind these values is PubChem BioAssay AID2012 (Sanford-Burnham Center for Chemical Genomics, 2009).
